# ± gives the standard deviation.
# How the values were obtained:
# Details in all cases: modulator concentration 10 µM
# [1] = system: RAW-Dual (murine macrophage reporter line); experiment: NF-kB reporter (SEAP) activity fold change vs agonist alone; higher = enhanced NF-kB activity
# Summary of the method: (§1)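 RAW-Dual murine macrophage reporter cells were plated at 50 000 per well in 384-well plates, pin-transferred compound to 10 μM final, and pre-incubated for 1 hour at 37 °C before a PRR agonist was added and the cells incubated overnight. NF-κB activity was read from supernatant SEAP with QUANTI-Blue at 620 nm absorbance, and IRF activity from Lucia luciferase with QUANTI-Luc by luminescence. Each signal was expressed as fold change by dividing by the mean agonist-only control on the same plate. Two replicate plates were averaged, with errors obtained by propagation.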
# [2] = system: RAW-Dual (murine macrophage reporter line); experiment: IRF reporter (Lucia luciferase) activity fold change vs agonist alone; higher = enhanced IRF activity
# Summary of the method: as §1
# [3] = system: RAW-Dual (murine macrophage reporter line); experiment: viability score (confluency relative to resting cells, overnight) (fraction); higher = more viable, active = viable (0.7 or more)
# Summary of the method: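 RAW-Dual macrophages in 384-well plates were incubated overnight with compound, final concentration 10 μM. Confluency images from IncuCyte were processed in IncuCyte software into two masks covering all imaged wells. The viability score is each well's confluency relative to resting cells, and a compound met the cutoff when both masks exceeded 70% of resting cells.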
# [4] = agonist: CpG ODN 1826 0.5 ug/mL
SMILES,"NF-kB reporter [1, 4]",NF-kB reporter ([1]; agonist: LPS 0.1 ug/mL),NF-kB reporter ([1]; agonist: MPLA […]),IRF reporter ([2]; agonist: 3'3'-cGAMP 10 ug/mL),IRF reporter ([2]; agonist: LPS 0.1 ug/mL),IRF reporter ([2]; agonist: MPLA […]),viability score [3]
Cc1cc(NC(=O)c2ccoc2COc2ccccc2)no1,1.17 ± 0.063,1.08 ± 0.093,1.32 ± 0.071,1.21 ± 0.061,1.21 ± 0.23,1.46 ± 0.38,0.962 (active)
Cc1ccccc1N=Nc1ccc(NC(=O)c2ccnn2C)c(C)c1,1.12 ± 0.21,1.06 ± 0.086,0.946 ± 0.077,0.98 ± 0.039,1.21 ± 0.15,1.25 ± 0.21,1.01 (active)
NC(=O)OCC(COC(N)=O)c1ccccc1,1.06 ± 0.079,1.02 ± 0.05,1.04 ± 0.095,1.16 ± 0.26,0.945 ± 0.062,0.94 ± 0.11,1 (active)
COc1ccc(OS(=O)(=O)c2ccc3cc(OC)ccc3c2)cc1,0.982 ± 0.088,1.14 ± 0.089,1.06 ± 0.068,1 ± 0.035,1.43 ± 0.1,1.03 ± 0.15,1 (active)
COc1ccccc1NS(=O)(=O)c1cc2c3c(c1)CC(=O)N3CCC2,0.967 ± 0.088,1.03 ± 0.096,1.07 ± 0.071,0.992 ± 0.035,1.09 ± 0.15,0.871 ± 0.11,1.01 (active)
CCOc1ccccc1O[C@H](c1ccccc1)[C@H]1CNCCO1.CS(=O)(=O)O,0.873 ± 0.095,0.979 ± 0.061,1.03 ± 0.055,0.82 ± 0.045,0.905 ± 0.15,0.897 ± 0.074,0.99 (active)
Nc1ccccc1NC(=O)c1ccc(CNC(=O)OCc2cccnc2)cc1,2.23 ± 0.17,1.53 ± 0.14,1.96 ± 0.052,0.17 ± 0.033,0.252 ± 0.025,0.298 ± 0.029,0.913 (active)
COc1ccc(C(=O)C=Cc2cc(OC)c(OC)c(OC)c2)c(O)c1,1.63 ± 0.13,0.199 ± 0.018,0.273 ± 0.026,0.148 ± 0.014,0.0569 ± 0.019,0.0398 ± 0.015,0.794 (active)
Cc1ccc(C(=O)N(CCCN)[C@@H](c2nc3cc(Cl)ccc3c(=O)n2Cc2ccccc2)C(C)C)cc1,0.186 ± 0.034,0.318 ± 0.13,0.59 ± 0.089,0.209 ± 0.057,0.52 ± 0.23,0.241 ± 0.09,0.0279 (inactive)
CCCOc1ccc(C2NC(=O)NC(C)=C2C(=O)OC(C)C(C)(C)C)cc1OC (centres undefined),0.557 ± 0.033,1.04 ± 0.063,0.746 ± 0.052,0.478 ± 0.016,0.722 ± 0.077,0.656 ± 0.061,0.96 (active)
Cn1cnc2cc(NCc3ccc(Br)cc3)ccc21,0.882 ± 0.14,0.762 ± 0.076,0.984 ± 0.1,0.805 ± 0.045,1.06 ± 0.21,1.13 ± 0.25,0.984 (active)
CC[C@H](Nc1ncnc2[nH]cnc12)c1nc2cccc(F)c2c(=O)n1-c1ccccc1,1.18 ± 0.27,0.973 ± 0.11,1.04 ± 0.067,0.641 ± 0.023,0.763 ± 0.073,0.997 ± 0.18,0.964 (active)
Cl.N=c1ccn2c(n1)OC1C(O)C(CO)OC12 (centres undefined),1.41 ± 0.38,1.17 ± 0.17,1.16 ± 0.073,0.696 ± 0.026,1.15 ± 0.18,0.959 ± 0.091,0.733 (active)
O=C(Nc1nc(CC(=O)N2CCc3ccccc3C2)cs1)c1ccc(Cl)cc1,1.05 ± 0.054,1.13 ± 0.09,0.845 ± 0.047,1.01 ± 0.056,1.16 ± 0.11,1.21 ± 0.15,1.01 (active)
CC(C)(C)NCC(O)COc1cccc2c1C[C@H](O)[C@H](O)C2 (some centres undefined),1.03 ± 0.091,0.97 ± 0.051,0.971 ± 0.034,0.892 ± 0.05,0.976 ± 0.032,0.961 ± 0.11,0.981 (active)
Cc1c(C)n2c3c(=O)n(CC=Cc4ccccc4)c(=O)n(C)c3nc2n1CCOCCO,0.702 ± 0.046,1.16 ± 0.091,1.03 ± 0.17,0.98 ± 0.055,1.03 ± 0.063,1.09 ± 0.085,0.955 (active)
CCN(CC)CCN1C(=O)C(O)=C(C(=O)c2ccc(C)cc2)C1c1ccccc1 (centres undefined),0.996 ± 0.078,0.974 ± 0.064,0.893 ± 0.041,0.827 ± 0.059,0.999 ± 0.11,0.896 ± 0.2,0.996 (active)
Nc1ccc(C=Cc2ccccc2)cc1,0.964 ± 0.097,0.776 ± 0.038,0.976 ± 0.034,0.174 ± 0.012,0.857 ± 0.089,0.719 ± 0.056,0.973 (active)
CCc1c(C)nc(-n2nc(C)cc2NC(=O)CSCc2ccccc2)[nH]c1=O,0.901 ± 0.056,0.603 ± 0.082,0.885 ± 0.038,0.973 ± 0.065,1.22 ± 0.078,1.07 ± 0.099,1.02 (active)
O=C(O)CCCNc1c(C(=O)Nc2ccc(Cl)cc2)cc([N+](=O)[O-])cc1[N+](=O)[O-],0.817 ± 0.065,0.813 ± 0.057,0.942 ± 0.049,0.629 ± 0.022,1.11 ± 0.12,1.42 ± 0.24,0.511 (inactive)
COc1ccc(OC)c(S(=O)(=O)N2CCC(Oc3nc4c(C)cccc4s3)CC2)c1,0.687 ± 0.039,0.889 ± 0.092,1.02 ± 0.072,0.741 ± 0.042,1.15 ± 0.26,1.41 ± 0.57,0.908 (active)
COc1ccc(-c2cc(CNC(=O)C3CCC3)no2)cc1,1.15 ± 0.075,1.02 ± 0.1,0.934 ± 0.034,0.877 ± 0.052,1.06 ± 0.086,0.986 ± 0.23,0.995 (active)
Cc1ccc(S(=O)(=O)n2nnc3ccccc32)cc1C,1.07 ± 0.11,1.04 ± 0.092,0.991 ± 0.034,0.928 ± 0.059,0.982 ± 0.14,1 ± 0.23,1 (active)
COc1cc2c(cc1OC)CC(=O)N(CCCN(C)C[C@H]1Cc3cc(OC)c(OC)cc31)CC2.Cl,0.713 ± 0.056,0.855 ± 0.07,1.06 ± 0.097,0.962 ± 0.05,1.41 ± 0.11,1.57 ± 0.18,1.01 (active)
COC(=O)C1=COC(OC2OC(CO)C(O)C(O)C2O)C2C1CC(O)C2C (centres undefined),1.04 ± 0.081,0.974 ± 0.099,0.994 ± 0.033,0.976 ± 0.063,0.946 ± 0.13,0.951 ± 0.24,0.998 (active)
Cc1ccc(CSCCNC(=O)CN(c2cccc(C)c2)S(C)(=O)=O)cc1,0.951 ± 0.09,1.01 ± 0.056,0.99 ± 0.061,0.998 ± 0.025,1.44 ± 0.2,1.15 ± 0.2,1 (active)
CSc1ccc(C2Nc3ccccc3-c3nnc(SCc4ccc(C)cc4)nc3O2)cc1 (centres undefined),0.817 ± 0.094,0.952 ± 0.047,1.19 ± 0.1,0.877 ± 0.058,1.08 ± 0.091,1.18 ± 0.14,1.01 (active)
